Unmarked numbers belong to inactive results. Active and inactive are the calls of the source.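 Rule for the calls, unless noted: active = mean inhibition above 46.5%, the solvent-only control mean plus 3 SD; inactive = the rest.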
Key:
[1] = test system: transactivating tegument protein VP16 (Human herpesvirus 1); assay: compounds suppressing VP16-driven luciferase signal – cell-based, luminescence, single concentration, counter-screen for SRC2 inhibitor project (AID 652007; in the data active = inhibition above about 36%); details: cell-based VP16 transactivation luciferase reporter, at 8.9 µM, active compounds read high
[2] = biological target: Nuclear receptor coactivator 2 (Homo sapiens) (UniProt Q15596); assay: inhibition of GAL4-SRC2 driven luciferase expression – cell-based, luminescence, HEK293, triplicate, confirmation (AID 652008); details: HEK293 GAL4-SRC2 luciferase reporter, at 8.9 µM, active compounds read high;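 note: 0% = DMSO-treated cells and 100% = Gossypol at 36 µM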
Chain of Nuclear receptor coactivator 2 (Homo sapiens) (Q15596 whole entry, looked up, the tested form may be a part): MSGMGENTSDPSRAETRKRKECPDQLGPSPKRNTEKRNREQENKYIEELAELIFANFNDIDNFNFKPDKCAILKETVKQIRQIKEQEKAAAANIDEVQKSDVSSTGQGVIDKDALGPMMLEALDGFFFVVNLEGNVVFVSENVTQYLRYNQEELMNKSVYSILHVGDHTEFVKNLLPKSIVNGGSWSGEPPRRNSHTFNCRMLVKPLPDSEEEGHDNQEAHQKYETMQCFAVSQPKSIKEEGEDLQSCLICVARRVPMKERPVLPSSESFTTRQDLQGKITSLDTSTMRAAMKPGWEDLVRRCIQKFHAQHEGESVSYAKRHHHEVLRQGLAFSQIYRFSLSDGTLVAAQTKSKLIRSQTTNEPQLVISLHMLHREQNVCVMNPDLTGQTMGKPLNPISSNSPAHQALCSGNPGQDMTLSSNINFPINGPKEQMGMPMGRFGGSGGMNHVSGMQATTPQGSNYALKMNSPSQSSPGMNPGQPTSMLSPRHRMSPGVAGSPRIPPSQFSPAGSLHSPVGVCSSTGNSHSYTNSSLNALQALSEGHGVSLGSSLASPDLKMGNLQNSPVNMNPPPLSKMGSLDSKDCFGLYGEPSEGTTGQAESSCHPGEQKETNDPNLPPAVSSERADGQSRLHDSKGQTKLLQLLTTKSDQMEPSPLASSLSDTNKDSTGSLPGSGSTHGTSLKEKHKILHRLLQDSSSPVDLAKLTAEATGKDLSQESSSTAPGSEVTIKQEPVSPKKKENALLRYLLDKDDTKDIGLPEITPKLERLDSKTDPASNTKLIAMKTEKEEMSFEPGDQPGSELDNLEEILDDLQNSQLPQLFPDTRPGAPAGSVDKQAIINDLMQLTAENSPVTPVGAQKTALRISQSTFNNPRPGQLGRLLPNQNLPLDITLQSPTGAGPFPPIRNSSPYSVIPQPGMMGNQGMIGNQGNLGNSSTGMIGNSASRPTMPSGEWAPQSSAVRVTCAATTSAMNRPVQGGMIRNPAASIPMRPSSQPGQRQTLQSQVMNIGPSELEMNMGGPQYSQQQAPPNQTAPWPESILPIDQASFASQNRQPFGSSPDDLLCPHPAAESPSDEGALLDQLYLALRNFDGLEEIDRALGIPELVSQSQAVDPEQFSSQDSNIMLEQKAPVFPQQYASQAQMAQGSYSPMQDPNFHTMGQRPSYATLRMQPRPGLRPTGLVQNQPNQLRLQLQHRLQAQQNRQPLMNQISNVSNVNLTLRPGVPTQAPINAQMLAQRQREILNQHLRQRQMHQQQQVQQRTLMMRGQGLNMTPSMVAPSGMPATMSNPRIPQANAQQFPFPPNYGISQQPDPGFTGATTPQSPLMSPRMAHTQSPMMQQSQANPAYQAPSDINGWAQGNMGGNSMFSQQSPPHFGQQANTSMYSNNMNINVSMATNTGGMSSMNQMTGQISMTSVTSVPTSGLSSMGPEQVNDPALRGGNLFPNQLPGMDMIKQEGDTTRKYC

Row | SMILES | inhibition [1] | inhibition [2]
1 | Cc1ccc(C(=O)Nc2ncc([N+](=O)[O-])s2)cc1 | -7.15% | 57.7% (active)
2 | CSc1nnc(NC(=O)c2nc(S(=O)(=O)Cc3cccc(C)c3)ncc2Cl)s1 | 41.9% (active) | 73.1% (active)
3 | O=C(NCc1cccnc1)c1cc(Sc2ccc(F)cc2F)nc2ccccc12 | 3% | 16.4%
4 | CNc1ccccc1C(=O)OC(C)C(=O)Nc1ccc(Cl)cn1 (configuration not stated) | -10.2% | 20.9%
5 | COc1cccc(NC(=O)Nc2nnc(N3C(C)CCCC3C)s2)c1 (configuration not stated) | -51.2% | -7.93%
6 | COCCNC(=O)CN(C(=O)c1ccc(N2CCCC2)nc1)c1ccc(F)c(Cl)c1 | -5.77% | -19.2%
7 | CCC(C)(C)c1ccc(Oc2ccc(NC(=O)COC(=O)C3=COCCO3)cc2)cc1 | 33.8% | 46.5%
8 | Nc1nc(CCl)nc(Nc2ccccc2)n1 | -25.1% | 8.83%
9 | O=C(NC(=O)c1ccccc1)Nc1ccccn1 | 4.41% | 54.8% (active)
10 | Cc1cccc(N(Cc2ccccc2)C(=O)CCl)c1 | 15% | 33.4%
11 | CCc1ccc(/C=C2\SC(=S)N(CCCC(=O)NC3=NCCS3)C2=O)cc1 | 41.6% (active) | 90.5% (active)
12 | O=C1N(Cc2cccc(Cl)c2)C[C@@H]2C[C@@H](c3cccc4cccnc34)N3CCC[C@@]123 | -2.19% | -23.5%
13 | Cc1cc(Br)ccc1NC(=O)CN(C)C(=O)C1CCN(c2ncnc3sc(C)c(C)c23)CC1 | 12.9% | 23%
14 | CC(C)(C)c1ccc(Cn2c(=O)cnc3ccccc32)cc1 | 22.6% | 56.7% (active)
15 | CC1=CC(C)(C)Nc2ccc(OC(=O)CN3C(=O)c4ccccc4C3=O)cc21 | -37.1% | 26.9%
16 | CC(C)C[C@@H]1Cc2[nH][nH]c(=O)c2[C@H](C(C)C)O1 | -6.29% | -23.6%

From PubChem BioAssay
